Compounds without any hit were thinned out: in the full panel of roughly 83,000, 20% have a hit.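 Results are percent growth after 48 hours of single-concentration exposure. 100 means growth as in untreated cells, lower positive values show inhibition; negative values down to -100 show cell death.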 A number with no mark means an inactive call. The source made the active and inactive calls. How the source made its calls: active means growth percent below 10; inactive means the rest.
Experiments:
Assay in all cases: NCI-60 one-dose screen, 48 h (100 = growth as untreated, 0 = no growth, -100 = all killed)
Settings in all cases: 10 µM unless noted
BT-549 breast = tested on: BT-549 breast
MDA-MB-435 melanoma = tested on: MDA-MB-435 melanoma
SW-620 colon = tested on: SW-620 colon
MCF7 breast = tested on: MCF7 breast
HCT-116 colon = tested on: HCT-116 colon
HCC-2998 colon = tested on: HCC-2998 colon
KM12 colon = tested on: KM12 colon

| SMILES | growth (BT-549 breast) | growth (MDA-MB-435 melanoma) | growth (SW-620 colon) | growth (MCF7 breast) | growth (HCT-116 colon) | growth (HCC-2998 colon) | growth (KM12 colon) |
| --- | --- | --- | --- | --- | --- | --- | --- |
| CN(C)c1ccc(/C=C(\C#N)c2nc3ccccc3c(=O)[nH]2)cc1 | 87.9% | 86.7% | 82.6% | 73.5% | 76.9% | 84.8% | 79.9% |
| Cc1cc(NCCCNc2ccnc3cc(Cl)ccc23)nc(N2CCN(C)CC2)n1 | 95.6% | 46% | 37.3% | 33.1% | 18.5% | 48.9% | 52.6% |
| O=[N+]([O-])c1ccc(N/N=C\c2ccccc2[N+](=O)[O-])nc1 | 101% | 107% | 107% | 88.8% | 102% | 107% | 104% |
| CCC1=C(c2ccc(OC)cc2)C(C)(C)Oc2cc(O)c(CN3CCCC3)cc21 | 65.7% | 70.9% | 89.7% | 89.7% | 46.9% | 18.1% | 81.1% |
| NC(=O)N/N=C/c1ccc(Br)o1 | 104% | 113% | 114% | 95.4% | 105% | 96.5% | 108% |
| CCC(=O)Nc1ccccc1C#C/C=C\C#Cc1ccccc1C(F)(F)F | 39.9% | 0.785% (active) | 29.7% | 33.2% | 41% | 70.6% | 41.5% |
| CC(O)c1nc2c(c(=O)n(C)c(=O)n2C)n1C (stereo not given) | 109% | 111% | 110% | 102% | 90.2% | 103% | 113% |
| CN1COc2ccc3ccccc3c2C1 | 98.1% | 106% | 99.7% | 91.8% | 93.1% | 93% | 105% |
| Cn1cc(-c2nc(-c3c[nH]c4ncc(F)cc34)cs2)c2cccnc21 | 108% | 98.2% | 104% | 77.9% | 101% | 81.6% | 99.3% |
| CN(C)c1ccc2[nH]c3c(C(N)=O)cc(=O)c(=O)c=3oc2c1 | 45.9% | -70.1% (active) | 33.8% | 2.37% (active) | -10.1% (active) | 97.7% | 96.3% |
| O=NC1CC=CCC1c1ccccc1 (stereo not given) | 105% | 112% | 105% | 108% | 95.6% | 104% | 112% |
| N#Cc1cnc2cc(OC[C@H](O)CO)c(NC(=O)CC3CSSC3)cc2c1Nc1ccc(OCc2cccc(F)c2)c(Cl)c1 | -62.2% (active) | -82.7% (active) | -70.8% (active) | -69.2% (active) | -42.8% (active) | -81.9% (active) | -81.8% (active) |
| COc1ccc(Nc2nccc(N3CCN(c4c5ccc(Cl)cc5nc5ccc(OC)cc45)CC3)n2)cc1 | 90.5% | 55.8% | 60.1% | 37.6% | 24% | 93.9% | 73.9% |
| O=C1NCN(CCO)CN1 | 75.9% | 97.1% | 102% | 94.1% | 106% | 100% | 108% |
| Cc1nn(-c2ccccc2)c2c1oc(=O)c1cc(Cl)ccc12 | 91% | 106% | 106% | 92.7% | 95.2% | 102% | 93.8% |
| CCN1CCN(c2cc(-c3cn[nH]c3-c3cc(C)cc(OC)c3)nc(-c3cccnc3)n2)CC1 | 92.9% | 81.2% | 82.6% | 82.6% | 38.4% | 91.3% | 50.6% |
| CCC1=C(c2ccc(OC)cc2)C(C)(C)Oc2c1ccc(O)c2CN1CCCC1 | 40.9% | 2.88% (active) | 3.45% (active) | -73.1% (active) | -21.4% (active) | -89.7% (active) | -9.53% (active) |
| COc1cc(/C=C/c2nnc(-c3cc(-c4ccccc4)n[nH]3)o2)cc(OC)c1OC | 112% | 102% | 115% | 92% | 119% | 98.3% | 103% |

| SMILES | growth (BT-549 breast) | growth (MDA-MB-435 melanoma) | growth (SW-620 colon) | growth (MCF7 breast) | growth (HCT-116 colon) | growth (HCC-2998 colon) | growth (KM12 colon) |
| --- | --- | --- | --- | --- | --- | --- | --- |
| O=C1/C(=C/c2ccc([N+](=O)[O-])o2)Oc2ccc(Br)cc21 | -54.1% (active) | -40.7% (active) | -70.5% (active) | 16.7% | -64% (active) | 102% | 87.1% |
| O=C(/C=C/c1ccc(O)c(O)c1)N1CCN(c2ccc(Cl)cc2)CC1 | 56.9% | 67.9% | 64% | 74.9% | 55.7% | 82.9% | 73.5% |
| O=C1/C(=N/O)CCc2ccccc21 | 102% | 95.6% | 95% | 96.3% | 83.6% | 103% | 89.3% |
| OC(c1cc(C(F)(F)F)nc2c(C(F)(F)F)cccc12)C1CCCCN1 (stereo not given) | 67.6% | 61.5% | 72.9% | 21.8% | 44.7% | 20.1% | 32.7% |
| COc1ccc(-c2cnnn2-c2cc(OC)c3c(c2)OCO3)cc1 | 34.8% | -57.5% (active) | 26.5% | 17.8% | 13.6% | -2.25% (active) | 11.8% |
| c1cncc(CNc2ccccc2-c2nnc(Nc3ccc4c(c3)OCO4)o2)c1 | 39.2% | -28% (active) | 30.6% | 9.29% (active) | 8.54% (active) | 20.1% | 3.86% (active) |
| COc1ccc(-c2nn(-c3ccccc3)cc2/C=C2\SC(=S)N(CCc3ccc(O)cc3)C2=O)cc1 | 103% | 84.4% | 87.6% | 70.5% | 90.2% | 107% | 81.5% |
| Nc1nc(N)c([N+](=O)[O-])c(=O)[nH]1 | 114% | 104% | 97.4% | 88.6% | 110% | 103% | 111% |
| CC(=O)Oc1ccc(C2OC(c3ccc4ccccc4c3OC(C)=O)=NN2C(C)=O)c(OC(C)=O)c1 (stereo not given) | 31% | 33.6% | 32% | 15.6% | 20.6% | 29.9% | 19.7% |
| Oc1ccc(-c2nn(-c3ccccc3)cc2-c2nc3ccccc3s2)cc1 | 103% | 102% | 99.6% | 50.4% | 88.8% | 102% | 82.8% |
| CCOC(=O)c1c2c(c(C)n1Cc1ccc(OC)cc1)-c1nc(N)ncc1CC2 | 119% | 110% | 100% | 106% | 94.8% | 80.3% | 109% |
| COc1ccc(C(=O)C(C)Br)cc1OC (stereo not given) | 94.3% | 87.4% | 40.8% | 84.4% | 52.2% | 101% | 93.3% |
| C/C(=C\CCc1ccsc1)CC/C=C(\C)CCCN1CCN(CCO)CC1 | 30.1% | 41% | -11.4% (active) | 26.3% | 26% | 19.8% | 27.1% |
| CCCCCCCC/C=C\CCCCCCCCOc1ccccc1CC(=O)NCC[N+]1(C)CCCC1 | 94.5% | 71.2% | 78.9% | 82.6% | 74.7% | 74.8% | 51.8% |
| Cc1ccc(NC(=O)Nc2ccc(-c3cccnc3)cc2N2CCC(CO)CC2)cc1 | 25.2% | 4.25% (active) | 20.3% | 9.77% (active) | 8.43% (active) | 14.1% | 20.1% |
| O=C(Cn1ccnc1)NC(c1ccccc1)c1ccccc1 | 105% | 99.4% | 106% | 100% | 106% | 97.6% | 103% |
| Cc1cc(NC(=O)c2ccc(N)cc2)ccc1N=Nc1ccc2c(O)c(N=Nc3ccc(Cl)c(S(=O)(=O)O)c3)c(S(=O)(=O)O)cc2c1 | 102% | 95.5% | 92.6% | 80.1% | 71.5% | 73.1% | 90% |

— PubChem BioAssay (NCI)
